Bioassay records from PubChem.
Yeast superoxide = lowers age-related superoxide in aged yeast cells; AID 2690; superoxide response (% of plate mean), % at 10 µM; hit rate 0.18% among 330,000; S. cerevisiae aged cells, superoxide DHE fluorescence; stronger effect = lower value;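 active = superoxide response under a set limit, about three screen SD below normal, cut at about 65% in these data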;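 also: yeast aged for seven days with compound at 30 °C before DHE staining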
OPRM1-OPRD1 ag = agonists of human mu-delta opioid receptor heterodimerization; hit rate 0.3% among 340,000; activation, % at 9.3 µM; cells, OPRM1-OPRD1 heterodimerization, luminescence; in the data active = activation above about 18%
HTR5A ag = activates human HTR5A in OPRM1-OPRD1 agonist counter-screen. P47898. HTR5A agonist assay, luminescence, cell-based. hit rate 0.61% among 340,000. activation, % at 9.3 µM; in the data active = activation mostly above about 9.5%, no sharp cut-off; inactive = mostly below about 7.6%
PvdQ acylase = P. aeruginosa PvdQ acylase inhibition. hit rate 0.063% among 340,000. purified PvdQ acylase, fluorescence plate reader. AID 488965. inhibition, % at 10 µM; in the data active = inhibition above about 30%, passing the limit was not always enough
HTR5A inv ag = HTR5A inverse agonism, opioid heterodimer counter-screen | P47898 | HTR5A cell line, luminescence | inhibition, % at 9.3 µM | hit rate 0.083% among 340,000; in the data active = inhibition mostly above about 23%, no sharp cut-off; inactive = mostly below about 18%
MOR-DOR inv ag = inverse agonists of human mu-delta opioid receptor heterodimerization | inhibition, % at 9.3 µM | cell-based MOR-DOR heterodimer luminescence, inverse agonism | hit rate 0.21% among 340,000; in the data active = inhibition above about 22%, passing the limit was not always enough
Of the large screens only hits and unclear results are named; the others gave an inactive call. Hits are enriched below; roughly 1.3% of the tested compounds scored in any of these assays.

NS(=O)(=O)c1ccc(NC2=CC(=O)C(=O)c3ccccc32)cc1	HTR5A ag 9.6
COc1cccc(N2C(=O)CC(N3CCN(S(=O)(=O)c4ccccc4[N+](=O)[O-])CC3)C2=O)c1 (stereo unspecified)	none (no result: Yeast superoxide)
COc1cccc(NC(=O)c2cc([N+](=O)[O-])ccc2NC(=O)CNCC2CCCO2)c1 (stereo unspecified)	Yeast superoxide 64
CN(C)S(=O)(=O)c1ccc(N2CCOCC2)c(C(=O)NCc2ccc3c(c2)OCO3)c1	Yeast superoxide 61.8
Cc1occc1-c1nnc(SCC(=O)Nc2ccccc2)n1C	none
Cc1ccc2nc(NC(=O)CSCc3ccccc3)sc2c1	HTR5A ag 10.2
COc1ccccc1CC(=O)Nc1ccon1	none
CC(C)CC1Nc2ncnc(N3CCN(c4ccccn4)CC3)c2N(Cc2ccccc2)C1=O (stereo unspecified)	none
O=C(Nc1cccc(/C=C/c2ccccn2)c1)c1cc(Cl)ccn1	none
Cc1onc(C(=O)N2CCN(C(c3ccccc3)c3ccccc3)CC2)c1[N+](=O)[O-]	HTR5A ag 12.7
O=C(NC1CCCCC1)NC1(C(=O)NCCCN2CCOCC2)CCCCC1	HTR5A ag 10.5
CCOC(=O)C1CCCN(c2c(C(=O)c3ccccc3)cnc3ccc(OC)cc23)C1 (stereo unspecified)	HTR5A inv ag 30, MOR-DOR inv ag 36
CCN(CC)CCn1c(SCC(=O)Nc2ccc3c(c2)CCC3)nc2ccccc2c1=O	HTR5A ag 12
CCCCn1c(=N)n(CC(O)COc2ccc(C)cc2)c2ccccc21 (stereo unspecified)	none
COc1ccc(CN(CCC#N)C(=S)NC(=O)c2ccccc2)cc1	none
COc1ccc(-c2ccc(OC)cc2)cc1	PvdQ acylase 52.5
CCS(=O)(=O)N1CCC2(CC1)OCCN2S(=O)(=O)c1ccc(OC)cc1	none (no result: Yeast superoxide)
CO[C@H]1C=CO[C@@]2(C)Oc3c(C)c(O)c4c(O)c(c5c(c4c3C2=O)NC2(CCN(CC(C)C)CC2)N=5)=NC(=O)C(C)=CC=C[C@H](C)[C@H](O)[C@@H](C)[C@@H](O)[C@@H](C)[C@H](OC(C)=O)[C@@H]1C	Yeast superoxide 62 (no result: OPRM1-OPRD1 ag, HTR5A ag, PvdQ acylase, HTR5A inv ag, MOR-DOR inv ag)
CC(C)c1ccc(OCC(O)CNC(C)c2ccccc2)cc1 (stereo unspecified)	HTR5A ag 12
C=CCN(c1ccccc1)S(=O)(=O)c1cccc(C(=O)Nc2cccc(C)n2)c1	none
O=C(CCC(=O)N(c1ccccc1)C(C(=O)NC1CCCC1)c1ccncc1)Nc1cccnc1 (stereo unspecified)	none
CCCOCCc1nnc(N)s1	none
OCCN1CCN(c2ncnc3c2c(-c2ccccc2)cn3-c2ccc(F)cc2)CC1	HTR5A inv ag 44, MOR-DOR inv ag 45
O=[N+]([O-])c1c(Nc2ccccc2O)cc(Cl)c2nonc12	MOR-DOR inv ag 28.7
CCOc1ccc(S(=O)(=O)N2CCC(C(=O)N3CCCC3)CC2)cc1C	none
Fc1ccccc1COc1ccc(Br)cc1CNCc1cccnc1	none
C/C(=N\NC(=O)c1cc(C)nc2ccccc12)c1ccccn1	none
COc1ccc2nc(C)cc(N/N=C/c3ccccc3)c2c1	OPRM1-OPRD1 ag 21
O=C(C[N+]1(CC#Cc2ccccc2)CCOCC1)c1ccccc1	none
S=c1nc2[nH]c3ccccc3c2n[nH]1	none (no result: Yeast superoxide)
CCCCn1c(N)c(N(CCOC)C(=O)COC(=O)C(C)(C)Oc2ccc(Cl)cc2)c(=O)[nH]c1=O	none
Cc1cccc(C)c1NC(=O)CN(C)C(=O)c1ccc2c(=O)n3c(nc2c1)CCC3	Yeast superoxide 65.4
CCOC(=O)c1ccc(NC(=O)c2cccc(S(=O)(=O)N3CCN(C(C)=O)CC3)c2)cc1	HTR5A ag 12
